Measurements as given in PubChem BioAssay AID492952 (Southern Research Specialized Biocontainment Screening …, 2010).
Among all 2,300 compounds or so, about 1,500 (65%) were called active. The rule behind the calls is not given here. The set was probably picked from earlier hits. This is one part of the list. Potency and affinity values are given separately.

Assay: replicating M. tuberculosis growth inhibition, dose response, non-replicating M. tuberculosis project, H37Rv (AID 492952);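 note: Mycobacterium tuberculosis grown in culture; growth inhibition read after a week of incubation; 0% = bacteria alone untreated and 100% = bacteria with high antibiotic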
Settings: series mostly up to 50 µM; inhibition: at the top concentration

Structure (SMILES) | inhibition
Cc1ccc2c(CC(=O)OCC(=O)Nc3ccc(Cl)cn3)coc2c1 | -4.98% (inactive)
O=C(Nc1ccccc1N1CCCC1)c1cccc(F)c1 | 29.2% (inactive)
Cc1ccc(NC(=O)CN(C)C2CCCCC2)cc1Br | 22.1% (inactive)
O=C(Nc1ncccn1)c1ccc([N+](=O)[O-])o1 | 14.3% (inactive)
O=C(Nc1ncccc1O)c1ccc(Oc2ccccc2)cc1 | 27.8% (inactive)
Cc1noc(C)c1COc1ccc(C(=O)Nc2ccccn2)cc1 | -1.81% (inactive)
O=C(Nc1cccnc1)c1ccc(-c2ccc(Cl)cc2)o1 | 20.2% (inactive)
CCOC(=O)c1ccc(N=C2SC(C(=O)Nc3ccc(C(=O)O)cc3)CC(=O)N2Cc2cccs2)cc1 (stereo unspecified) | 2.14% (inactive)
COC(=O)C1=C(C(=O)OC)C(c2cc(Cl)ccc2O)c2sc(=O)[nH]c2S1 (stereo unspecified) | 2.08% (inactive)
Cc1ccc(SCCC(=O)OCC(=O)NCC2CCCCC2)cc1 | -0.3% (inactive)
COc1ccccc1NC(=O)CCN1CCN(c2ccc(Cl)cc2)CC1 | -6.12% (inactive)
CC(/C=C/c1ccc2c(c1)OCO2)=N/NC(=O)C1COc2ccccc2O1 (stereo unspecified) | 16.9% (inactive)
CC(/C=C/c1ccco1)=N/NC(=O)c1ccc(C)nc1 | 2.23% (inactive)
O=C(N/N=C/c1ccc(Br)s1)c1cccnc1 | 3.06% (inactive)
O=C(N/N=C/c1ccc[nH]1)c1cccnc1 | -6.3% (inactive)
O=C(N/N=C/c1ccc[nH]1)c1ccc(Cl)cc1 | 20.1% (inactive)
Cn1cccc1/C=N/NC(=O)c1ccco1 | 9.93% (inactive)
O=C(O)c1ccc(-n2nc(C(F)(F)F)c3c2CCCC3)cc1 | 6.05% (inactive)
CCc1cc2c3c(c1)C(C)CC(C)(C)N3C(=O)/C2=C1\SC(=O)NC1=O (stereo unspecified) | 8.94% (inactive)
COc1cccc(-c2nc(C=O)cs2)c1 | 2.74% (inactive)
Cc1cc(C=C2C(=O)N(C)C(=S)N(C)C2=O)c(C)n1-c1cccnc1 | -8.71% (inactive)

Structure (SMILES) | inhibition
Cc1ccnc(-n2c(C)cc(/C=C3\C(=O)NC(=S)N(C)C3=O)c2C)c1 | -3.24% (inactive)
CCCCCCCC(=O)NNC(=O)c1ccc(F)cc1 | 11% (inactive)
Cc1ccc(S(=O)(=O)CCC(=O)Nc2nc(-c3ccncc3)cs2)cc1 | 0.69% (inactive)
CCCCOc1ccc(NC(=O)CN2CCN(Cc3ccccc3)CC2)cc1 | 29.2% (inactive)
O=C(NN=C1C2CC3CC1CC(Cl)(C3)C2)c1cccs1 | 1.63% (inactive)
Cc1ccc(NC(=O)C2COc3ccccc3O2)nc1 (stereo unspecified) | 7.82% (inactive)
CCC(=O)N/N=C/c1ccc(-c2ccc(Cl)cc2)o1 | 19.3% (inactive)
Cc1cccc(C)c1N1C(=O)CC(N2CCSCC2)C1=O (stereo unspecified) | 4.2% (inactive)
CCCCCCCC(=O)N/N=C(/C)c1c(O)cc(C)oc1=O | -0.82% (inactive)
Cc1cc(CN(C)C)c(O)c(C2(C)CCCCC2)c1 | -0.43% (inactive)
COc1ccccc1C(c1nnnn1Cc1ccccc1)N1CCC(C(N)=O)CC1 (stereo unspecified) | 2.33% (inactive)
O=C(N/N=C/c1ccc[nH]1)c1ccc2c(c1)OCO2 | 4.01% (inactive)
O=C(CC1CC2CCC1C2)NCc1cccs1 (stereo unspecified) | -7.92% (inactive)
O=C(NCc1cccs1)c1ccc(Br)o1 | 5.61% (inactive)
CC(C)c1cc(C(=O)N/N=C/C=C/c2ccccc2)n[nH]1 | -0.8% (inactive)
Cc1cc(C(=O)N/N=C/c2cccc(Cl)c2Cl)no1 | -3.85% (inactive)
O=C(N/N=C/c1cc(Br)cc(Cl)c1O)c1ccc2c(c1)OCO2 | 3.64% (inactive)
CC1(CCc2ccc3c(c2)OCO3)NC(=O)c2ccccc2N1 (stereo unspecified) | -7.98% (inactive)
CC1=CC(=O)NP(=O)(Oc2ccc3ccccc3c2)N1 (stereo unspecified) | 0.52% (inactive)
CCN(CC)CCNC(=O)c1[nH]c2ccc(OCc3ccccc3)cc2c1C | 2.9% (inactive)
Cc1cc2cc(CNC(=O)COc3ccccc3)ccc2n1C | 17.1% (inactive)

Structure (SMILES) | inhibition
CC(=O)c1c(C)n(C)c2ccc(OC(=O)c3ccco3)cc12 | 0.89% (inactive)
CCOc1ccc(-c2ccc(SCC)nn2)cc1 | -5.95% (inactive)
Oc1ccccc1Nc1nc(NCC2CCCO2)c2ccccc2n1 (stereo unspecified) | 20.9% (inactive)
CCCCCCC1CC(C)(C(=O)CNc2nncs2)OC1=O (stereo unspecified) | -1.45% (inactive)
Cc1cc2nc(CSc3ccc(Cl)cc3)cc(=O)n2[nH]1 | 3.54% (inactive)
Cc1cc(C)c2sc(NC(=O)C3=COCCO3)nc2c1 | 10.4% (inactive)
O=C(c1nnc(-c2ccc(Cl)cc2)o1)C1CCCC1 | -1.41% (inactive)
CN(C)Cc1ccccc1Sc1ccccc1Br | -6.95% (inactive)
C(#CCN1CCOCC1)COCc1ccccc1 | -4.79% (inactive)
CNC(=O)c1[nH]cnc1C(=O)Nc1ccc(Cl)cc1 | 3.71% (inactive)
COc1ccc(/C(=N/O)C(C)(C)NO)cc1 | 2.47% (inactive)
CC1COC(=O)C(NNc2ccc(Cl)c(Cl)c2)=N1 (stereo unspecified) | 3.55% (inactive)
O=C(NC(=S)NCCc1ccccc1)c1ccccc1 | -0.33% (inactive)
CCOC(=O)C1CCCN(Cc2ccc(OCc3ccccc3)cc2)C1 (stereo unspecified) | 4.54% (inactive)
CC(C)c1ccc(N2C(=O)CC(Sc3ncn[nH]3)C2=O)cc1 (stereo unspecified) | -3.1% (inactive)
CC1=NN(C(=O)c2csc(C)c2)C(O)(C(F)(F)F)C1 (stereo unspecified) | 21.6% (inactive)
CC1=NN(C(=O)c2csc(C(C)C)c2)C(O)(C(F)(F)F)C1 (stereo unspecified) | 2.71% (inactive)
O=C(COC(=O)c1ccc(Br)o1)Nc1ncc([N+](=O)[O-])s1 | 2.56% (inactive)
Nc1cccn2c(-c3ccc(Cl)cc3)cnc12 | 11.5% (inactive)
